Source: PubChem BioAssay
Values without a mark were called inactive. Activity calls are given as the source filed them.

Test: plasmodial surface anion channel blockers, osmotic lysis – cell-based, P. falciparum Indochina, OD700, 1 h, primary screen (AID 1154)
Conditions: P. falciparum Indochina infected RBC osmotic lysis, higher = more signal, called active from +8 up or from −8 down

First: C[N+](C)(C)CCCC[C@@H]1NC(=O)[C@@H]2C[C@H](C(=O)O)[C@H](c3cccc(OCCO)c3)N2C1=O
Second: C[N+](C)(C)CCCCCCNC(=O)[C@@H]1C[C@@H]2C(=O)NCC(=O)N2[C@@H]1c1ccc(O)cc1
The z-score of the first is higher: 2.2 for the first, 0.451 for the second.

First: COCCOC(=O)N1C(=O)[C@@]2(c3cc(C#CCC(C(=O)OC)C(=O)OC)ccc31)[C@H](c1ccc(OCCO)cc1)N1[C@H](c3ccccc3)[C@H](c3ccccc3)OC(=O)[C@H]1[C@@H]2C(N)=O
Second: COCCOC(=O)N1C(=O)[C@@]2(c3cc(C#CCC(C(=O)OC)C(=O)OC)ccc31)[C@H](C(=O)N1CCCCCCC1)[C@H]1C(=O)O[C@H](c3ccccc3)[C@H](c3ccccc3)N1[C@@H]2c1ccc(O)cc1
The z-score of the first is higher: 5.25 for the first, 0.915 for the second.

First: Cc1cc(C)c(C(O)C2C=CC3C(=O)N(c4ccccc4)C(=O)C3N2Nc2ccc([N+](=O)[O-])cc2)c(C)c1 (stereo not given)
Second: C[C@@H]1ON(c2ccccc2)[C@H](c2ccccc2)[C@H]1C(=O)N1C(=O)OC[C@H]1Cc1ccccc1
The z-score of the first is higher: 6.15 for the first, 1.66 for the second.

First: O=C(CS)NCCCCCNC(=O)[C@@H]1C[C@@H]2C(=O)N3CCC[C@H]3C(=O)N2[C@@H]1c1ccc(O)cc1
Second: C[N+](C)(C)CCCCNC(=O)[C@H]1C[C@H]2C(=O)NCC(=O)N2[C@H]1c1ccc(O)cc1
The z-score of the first is higher: 2.25 for the first, 0.367 for the second.

Going from `COc1ccccc1CN1C(=O)c2ccccc2[C@@H](C(=O)NCC(C)C)[C@@H]1c1ccc(CO)cc1` to `CC(C)N1C(=O)c2ccccc2[C@](C)(C(=O)O)[C@@H]1c1ccc(CO)cc1`, the z-score falls from 1.12 to 0.268.

Compared with `COC(=O)[C@@]1(Cc2ccc(F)cc2)[C@@H]2[C@@H](CC(=O)[C@H]2CC(=O)C(=O)N2CCCC2)CN1C(=O)c1ccccc1`, `COC(=O)[C@@]1(Cc2ccc(F)cc2)[C@H]2c3cc(C(=O)N(C)C)n(CCSCCO)c3C[C@H]2CN1C(=O)c1ccccc1` is lower in z-score: 1.76 for the first, 0.621 for the second.

Going from `CC1CC/C=C\[C@H]2OC34C=CCN(c5ccc(Cl)cc5)C(=O)[C@H]3N(C(CO)C(C)C)C(=O)[C@]4(C)C2C(=O)O1` (stereo not given in full) to `CCN(CC)c1ccc(N2CC=CC34O[C@@H]5/C=C\CCCOC(=O)C5[C@H]3C(=O)N(CCCCCO)[C@@H]4C2=O)cc1` (stereo not given in full), the z-score falls from 2.3 to 1.03.

Compared with `C=CCC(OC(C)=O)[C@@H]1[C@@H](N(Cc2cccc3ccccc23)C(=O)Cc2ccc(F)cc2)c2cc(OCCCO)ccc2N1C(=O)Cc1ccc(OC)cc1` (stereo not given in full), `CCOC(=O)C[C@H]1[C@H](OC(=O)c2ccccc2-c2ccccc2)[C@@H](NC(=O)c2ccccc2)c2cc(OCCCO)ccc2N1C(=O)Cc1ccc(OC)cc1` is higher in z-score: 0.922 for the first, 2.01 for the second.

Compared with `CCCc1cc2c(n1Cc1ccc(OC)cc1)C(C)C1CN(C(=O)c3ccccc3)C(C)(C(=O)OC)C21` (stereo not given), `COC(=O)[C@@]1(Cc2ccc(OC)cc2)[C@H]2c3cc(C(=O)N(C)C)n(CCF)c3C[C@H]2CN1C(=O)c1ccccc1` is lower in z-score: 3.99 for the first, 1.81 for the second.

First: C=CCNC(=O)[C@@H]1[C@H]2C(=O)O[C@H](c3ccccc3)[C@H](c3ccccc3)N2[C@H](c2ccc(O)cc2)[C@@]12C(=O)Nc1ccc(C#CCCO)cc12
Second: NC(=O)NCC#Cc1ccc2c(c1)[C@]1(C(=O)N2)[C@H](c2ccc(OCCO)cc2)N2[C@H](c3ccccc3)[C@H](c3ccccc3)OC(=O)[C@H]2[C@@H]1C(=O)N1CCCCCCC1
The z-score of the first is lower: 2.1 for the first, 4.46 for the second.

Compared with `COC(=O)C(CC#Cc1ccc2c(c1)[C@]1(C(=O)N2)[C@H](c2ccccc2OCCO)N2[C@H](c3ccccc3)[C@H](c3ccccc3)OC(=O)[C@H]2[C@@H]1C(=O)Nc1nc2ccccc2s1)C(=O)OC`, `COc1ccc(C#Cc2ccc3c(c2)[C@]2(C(=O)N3)[C@H](C(=O)O)[C@H]3C(=O)O[C@H](c4ccccc4)[C@H](c4ccccc4)N3[C@@H]2c2ccc(OCCO)cc2)cc1` is lower in z-score: 4.68 for the first, 3.33 for the second.

Compared with `COC(=O)[C@@]1(Cc2ccc(OC)cc2)[C@H]2c3cc(C(=O)N4CCCC4)n(CCc4ccc(O)c(OC)c4)c3C[C@H]2CN1C(=O)c1ccccc1`, `COC(=O)[C@@]1(Cc2ccccc2)[C@H]2c3cc(C(=O)N(C)C)n(Cc4ccccn4)c3C[C@H]2CN1C(=O)c1ccccc1` is lower in z-score: 2.81 for the first, 1.32 for the second.

Compared with `C=C(CCCC)/C(=C/C[C@H](OC(=O)c1ccncc1)c1ccc(CO)o1)c1cc(C(=O)OC)ccc1OC`, `C=CCNC(=O)[C@H]1[C@@H]2C(=O)O[C@@H](c3ccccc3)[C@@H](c3ccccc3)N2[C@@H](c2ccc(OCCO)cc2)[C@]12C(=O)N(C(=O)OCCOC)c1ccc(C#CC3=CCCCC3)cc12` is lower in z-score: 4.31 for the first, 2.13 for the second.

Work on `C=CCOC(=O)[C@H]1[C@@H]2C(=O)O[C@@H](c3ccccc3)[C@@H](c3ccccc3)N2[C@@H](c2ccc(OCCOC(=O)[C@H]3C[C@H]4C(=O)N[C@@H](CCCCN(C)C)C(=O)N4[C@H]3c3ccc(O)cc3)cc2)[C@]12C(=O)Nc1ccccc12` yielded a z-score of -0.862.

With `[N-]=[N+]=Nc1ccccc1[C@@H]1OC(c2ccc(OCCCO)cc2)=N[C@]1(CCS(=O)(=O)c1ccccc1)C(=O)NCc1ccccc1` the z-score was 28 (active).
In the case of `COc1ccc([Si](C)(C)[C@@H]2[C@@H](CC(=O)N(CCO)Cc3ccccc3)O[C@]3(C(=O)N(Cc4ccc(N5CCOC5=O)cc4)c4ccccc43)[C@H]2C)cc1`, the z-score is reported as 8.87 (active).
For `COC(=O)[C@]1(Cc2ccccc2CN=[N+]=[N-])N=C(c2ccc(OCCCO)cc2)O[C@@H]1c1ccccc1`, the z-score was 27.8 (active).
In the case of `CN(C)C(=O)[C@@]1(CCC(=O)OC(C)(C)C)N=C(c2ccc(OCCCO)cc2)O[C@H]1c1ccccc1N=[N+]=[N-]`, the z-score is reported as 32.9 (active).
With `C=C(/C(=C/C[C@@H](OC(=O)c1ccncc1)c1ccccc1OCCO)c1cnc2ccccc2c1)C(C)C` the z-score was 10 (active).
With `O=C1N(CCS(=O)(=O)c2ccccc2)Cc2ccccc2C[C@@]12COC(c1ccc(OCCCO)cc1)=N2` the z-score was 25.9 (active).
For `COCCCNC(=O)[C@@]1(Cc2ccccc2CN=[N+]=[N-])N=C(c2ccc(OCCCO)cc2)O[C@H]1c1ccccc1N=[N+]=[N-]`, the z-score was 36.4 (active).
With `O=C1C2C=CC(C(O)c3cccc4ccccc34)N(Nc3ccccc3)C2C(=O)N1c1ccccc1` (stereo not given) the z-score was 8.49 (active).
